Consider 19 compounds from PubChem BioAssay.

Values without a mark were called inactive. For some assays here: Results with a measured potency or affinity are listed apart. The source made the active and inactive calls. Unless noted, how the calls were made is not given here.

Assay [1] can be described thus: antimalarial activity against Dd2 strain (AID 2302;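 active means growth inhibition above 50% at the single 2 µM test dose, taken to imply half-maximal potency below 2 µM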;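 further: 0% = DMSO untreated growth and 100% = chloroquine plus artemisinin killed control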). Conditions: P. falciparum Dd2 in RBCs, LDH growth readout, 72 h; at 2 µM; stronger effect = higher value.
A short description of assay [2]: HepG2 cytotoxicity, primary screen, cytotoxicity control for P. falciparum antimalarial project, cell-based, ATP luminescence (AID 2303;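 active means inhibition above 50%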;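 further: 0% = DMSO wells and 100% = digitonin-killed cells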). To be noted: HepG2 viability, 24-48 h, at 10 µM, stronger effect = higher value.
Assay [3] has as its target L-lactate dehydrogenase (Plasmodium falciparum (isolate CDC / Honduras)) (UniProt Q27743). Put plainly: PfLDH activity inhibition – cell lysate, 3D7 strain, counter-screen for P. falciparum growth inhibition project (AID 2304).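 Further: 0% = vehicle and 100% = reference inhibitor.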 To be noted: P. falciparum 3D7 crude extract, LDH APAD/NBT absorbance; at 2 µM; stronger effect = higher value.
Assay [4] can be described thus: inhibition of 3D7 malaria parasite growth – strain 3D7 (AID 2306).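 Further: 0% = DMSO wells and 100% = chloroquine plus artemisinin control wells.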 Conditions: P. falciparum 3D7 erythrocytic growth, LDH absorbance, 72 h; at 2 µM; stronger effect = higher value.
For assay [5], the target named is Calcium-dependent protein kinase 1 (Plasmodium falciparum (isolate 3D7)) (UniProt P62344). In words: PfCDPK1 kinase inhibitors, biochemical, TCAMS library (AID 1159585; cut-off not given, nearly all actives have IC50 up to about 0.98 µM;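 further: inhibitors leave more ATP so luminescence rises with inhibition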). Conditions: recombinant PfCDPK1, Kinase-Glo ATP depletion luminescence. A general note: In Kinase-Glo more light means more ATP remaining.
Calcium-dependent protein kinase 1 (Plasmodium falciparum (isolate 3D7)), sequence (P62344 whole entry, looked up): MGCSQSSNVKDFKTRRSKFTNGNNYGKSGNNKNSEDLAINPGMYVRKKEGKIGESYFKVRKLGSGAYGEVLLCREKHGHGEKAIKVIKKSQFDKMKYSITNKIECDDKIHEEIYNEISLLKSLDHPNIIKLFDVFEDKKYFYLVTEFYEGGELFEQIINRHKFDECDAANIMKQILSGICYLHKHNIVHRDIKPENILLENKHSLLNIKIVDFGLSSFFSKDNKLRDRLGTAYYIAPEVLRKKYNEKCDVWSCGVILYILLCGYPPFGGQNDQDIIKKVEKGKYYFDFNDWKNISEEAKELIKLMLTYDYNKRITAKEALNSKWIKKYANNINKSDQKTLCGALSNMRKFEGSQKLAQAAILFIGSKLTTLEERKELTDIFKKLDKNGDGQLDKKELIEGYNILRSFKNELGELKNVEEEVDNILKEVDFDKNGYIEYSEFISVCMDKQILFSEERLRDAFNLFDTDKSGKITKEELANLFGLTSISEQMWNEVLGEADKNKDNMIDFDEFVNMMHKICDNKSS
Assay [6] addresses Plasmodium falciparum protein kinase 6 (PK6, PF3D7_1337100) (UniProt Q8IDW1). Put plainly: PfPK6 kinase inhibitors, biochemical, TCAMS library (AID 1159586). To be noted: recombinant PfPK6, Kinase-Glo ATP depletion luminescence.
The target in assay [7] is Protein kinase 7 (PK7), Plasmodium falciparum 3D7 (PF3D7_0213400) (UniProt Q7YTF7). In words: inhibition of Plasmodium PK7 catalytic activity – biochemical, TCAMS antimalarial set, Kinase-Glo luminescence (AID 1159587). Conditions: recombinant PfPK7, Kinase-Glo ATP depletion luminescence.
Protein kinase 7 (PK7), Plasmodium falciparum 3D7 (PF3D7_0213400), sequence (Q7YTF7 1-343): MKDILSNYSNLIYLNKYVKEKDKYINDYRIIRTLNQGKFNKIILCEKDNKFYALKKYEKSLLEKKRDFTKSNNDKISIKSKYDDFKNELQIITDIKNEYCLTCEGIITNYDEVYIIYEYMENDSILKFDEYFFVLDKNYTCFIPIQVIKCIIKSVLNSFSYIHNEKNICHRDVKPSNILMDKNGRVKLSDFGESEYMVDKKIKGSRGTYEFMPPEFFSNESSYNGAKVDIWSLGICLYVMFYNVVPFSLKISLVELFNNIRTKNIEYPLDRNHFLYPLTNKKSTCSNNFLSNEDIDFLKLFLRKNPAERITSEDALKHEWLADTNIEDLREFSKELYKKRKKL
Assay [8] addresses Calcium-dependent protein kinase 4 (Plasmodium falciparum (isolate 3D7)) (UniProt Q8IBS5). Put plainly: PfCDPK4 kinase inhibitors, biochemical, TCAMS library (AID 1159588; cut-off not given, nearly all actives have IC50 up to about 0.91 µM). Conditions: recombinant PfCDPK4, Kinase-Glo ATP depletion luminescence.

Plasmodium falciparum protein kinase 6 (PK6, PF3D7_1337100), sequence (Q8IDW1 1-305): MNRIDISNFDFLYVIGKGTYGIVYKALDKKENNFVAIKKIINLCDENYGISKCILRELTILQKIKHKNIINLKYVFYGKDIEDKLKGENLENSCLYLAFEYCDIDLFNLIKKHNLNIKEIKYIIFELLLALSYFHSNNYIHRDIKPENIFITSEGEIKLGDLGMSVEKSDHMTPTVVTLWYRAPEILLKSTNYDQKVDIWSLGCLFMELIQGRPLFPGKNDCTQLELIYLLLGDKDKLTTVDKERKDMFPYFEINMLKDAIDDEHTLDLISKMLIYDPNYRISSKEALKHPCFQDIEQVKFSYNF
L-lactate dehydrogenase (Plasmodium falciparum (isolate CDC / Honduras)), sequence (Q27743 whole entry, looked up): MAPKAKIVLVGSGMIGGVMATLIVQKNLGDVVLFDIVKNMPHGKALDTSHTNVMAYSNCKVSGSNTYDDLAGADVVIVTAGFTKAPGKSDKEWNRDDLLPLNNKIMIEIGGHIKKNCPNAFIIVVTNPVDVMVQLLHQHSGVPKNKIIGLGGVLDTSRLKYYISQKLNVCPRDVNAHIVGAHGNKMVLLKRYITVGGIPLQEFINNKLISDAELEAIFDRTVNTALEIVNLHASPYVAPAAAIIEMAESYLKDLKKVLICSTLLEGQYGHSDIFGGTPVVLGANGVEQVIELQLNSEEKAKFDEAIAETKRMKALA
Calcium-dependent protein kinase 4 (Plasmodium falciparum (isolate 3D7)), sequence (Q8IBS5 whole entry, looked up): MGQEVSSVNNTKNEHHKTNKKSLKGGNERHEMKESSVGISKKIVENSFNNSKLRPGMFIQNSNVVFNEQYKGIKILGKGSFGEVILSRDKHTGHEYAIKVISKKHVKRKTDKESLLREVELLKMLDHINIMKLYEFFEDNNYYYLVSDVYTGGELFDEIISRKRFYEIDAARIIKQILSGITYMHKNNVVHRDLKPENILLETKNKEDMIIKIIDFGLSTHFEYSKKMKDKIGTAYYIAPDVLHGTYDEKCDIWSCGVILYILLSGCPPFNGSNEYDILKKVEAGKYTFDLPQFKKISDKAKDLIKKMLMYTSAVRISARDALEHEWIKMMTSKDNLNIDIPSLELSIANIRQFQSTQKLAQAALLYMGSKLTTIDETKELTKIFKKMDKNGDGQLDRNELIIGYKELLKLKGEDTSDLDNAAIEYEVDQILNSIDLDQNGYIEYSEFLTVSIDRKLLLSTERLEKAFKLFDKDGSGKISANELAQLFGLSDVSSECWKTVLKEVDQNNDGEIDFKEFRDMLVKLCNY

In the case of `Cc1ccc(C2CCN(CCCCNC(=O)c3ccc(-c4ccc(C#N)cc4)cc3)CC2)c(O)c1`, the growth inhibition in assay [1] was 90% (active); in assay [4] it was 100% (active). In addition, the inhibition in assay [2] was 45%; in assay [3] it was -3%. For the same compound, the outcome in assay [5], in assay [6], in assay [7] and in assay [8] was inactive.

Take `O=C(NCCCN1CCCC1=O)c1cnc(N2CCC(Oc3ccccc3)CC2)c(Cl)c1`: the results for the growth inhibition in assay [1] and in assay [4] were 93% (active) and 97% (active), respectively. The inhibition in assay [2] is 7%; in assay [3], -2%. The outcome in assay [5], in assay [6], in assay [7] and in assay [8] was inactive.

Take `Cc1cc(-c2cccc(CNC3CCCC3)c2)ccc1S(=O)(=O)NCCN1CCCC1`: the growth inhibition in assay [1] is 7%; in assay [4], 81% (active). Further, the results for the inhibition in assay [2] and in assay [3] were 38% and 2%, respectively. Further, the result in assay [5], in assay [6], in assay [7] and in assay [8] was inactive.

Turning to `CN1CCCC1CCNc1ncc2c(-c3ccc(NC(=O)Nc4cc(C(F)(F)F)ccc4F)c(F)c3)nn(C)c2n1` (configuration not stated), the growth inhibition is 90% (active) in assay [1] and 99% (active) in assay [4]. In addition, the inhibition in assay [2] was 100% (active); in assay [3], 1%. Moreover, the outcome in assay [5], in assay [6], in assay [7] and in assay [8] was inactive.

Consider `Cc1cccc2[nH]c(-c3cccc(-c4ccc(NC(=O)Nc5ccc6c(c5)OCO6)cc4)c3)nc12`, for which the growth inhibition in assay [1] is 86% (active); in assay [4], 101% (active). The values for the inhibition in assay [2] and in assay [3] were 80% (active) and -3%, respectively. The outcome in assay [5], in assay [6], in assay [7] and in assay [8] was inactive.

Turning to `COc1cc(C(=O)Nc2ccc(-c3nc4ccccc4[nH]3)cc2)cc(OC)c1OC`, the values for the growth inhibition in assay [1] and in assay [4] were 33% and 99% (active), respectively. Further, the inhibition in assay [2] was 13%; in assay [3], -8%. Besides, the outcome in assay [5], in assay [6], in assay [7] and in assay [8] was inactive.

`c1ccc(-c2cc(NCCCn3ccnc3)nc(-c3cccnc3)n2)cc1`: the growth inhibition in assay [1] was 6%; in assay [4], 84% (active). For the same compound, the inhibition in assay [2] is 15%; in assay [3], 0%. Besides, the result in assay [5], in assay [6], in assay [7] and in assay [8] was inactive.

For the compound `Cc1cc(NCCc2ccccc2)nc(/N=C(\N)Nc2cccc(F)c2)n1`, the growth inhibition in assay [1] was -1%; in assay [4], 91% (active). Moreover, the values for the inhibition in assay [2] and in assay [3] were -6% and -2%, respectively. Further, the outcome in assay [5], in assay [6], in assay [7] and in assay [8] was inactive.

Turning to `CCCCN1CC[C@@H](CCC(O)c2ccnc3ccc(OCCC(C)C)cc23)[C@@H](CC)C1` (some centres not stated), the figures for the growth inhibition in assay [1] and in assay [4] were 90% (active) and 94% (active), respectively. The inhibition was 22% in assay [2] and 2% in assay [3]. Moreover, the outcome in assay [5], in assay [6], in assay [7] and in assay [8] was inactive.

With `N#Cc1cccc(Nc2cc(C(F)(F)F)nc(Nc3ccccc3)n2)c1`, the figures for the growth inhibition in assay [1] and in assay [4] were 17% and 92% (active), respectively. Moreover, the figures for the inhibition in assay [2] and in assay [3] were 7% and 5%, respectively. For the same compound, the outcome in assay [5], in assay [6], in assay [7] and in assay [8] was inactive.

Turning to `O=C(c1ccc(Cl)c(Cl)c1)N1CCc2c([nH]c3ccccc23)C1CN1CCCC1` (configuration not stated), the figures for the growth inhibition in assay [1] and in assay [4] were 16% and 94% (active), respectively. Also, the inhibition in assay [2] is 83% (active); in assay [3], 2%. The result in assay [5], in assay [6], in assay [7] and in assay [8] was inactive.

In the case of `Cc1cc(C2CCN(CCCCNC(=O)c3ccc(-c4ccc(C(F)(F)F)cc4)cc3)CC2)c(C)cc1OCCO`, the growth inhibition is 3% in assay [1] and 99% (active) in assay [4]. The inhibition was 31% in assay [2] and 2% in assay [3]. For the same compound, the outcome in assay [5], in assay [6], in assay [7] and in assay [8] was inactive.

Consider `CCC1N=C(N)N=C(N)N1OCc1ccc(Cl)c(Cl)c1` (configuration not stated), for which the growth inhibition in assay [1] was 90% (active); in assay [4] it was 93% (active). Further, the inhibition is 54% (active) in assay [2] and -4% in assay [3]. Also, the result in assay [5], in assay [6], in assay [7] and in assay [8] was inactive.

As for `O=C(/C=C/c1ccc(C(F)(F)F)cc1)NCCCCCN1CCCN(C(=O)Nc2ccc(Cl)c(Cl)c2)CC1`, the growth inhibition in assay [1] was 17%; in assay [4], 100% (active). For the same compound, the inhibition in assay [2] was 89% (active); in assay [3], 0%. The outcome in assay [5], in assay [6], in assay [7] and in assay [8] was inactive.

In the case of `O=C(c1ccc(F)c2ccccc12)N1CCc2cc3nccc(N4CCN5CCC[C@H]5C4)c3cc21`, the values for the growth inhibition in assay [1] and in assay [4] were 54% (active) and 90% (active), respectively. In addition, the results for the inhibition in assay [2] and in assay [3] were -8% and -5%, respectively. Besides, the outcome in assay [5], in assay [6], in assay [7] and in assay [8] was inactive.

In the case of `Cc1cccc2[nH]c(-c3ccc(-c4ccc(CN5CC(C)OC(C)C5)cc4)cc3)nc12` (configuration not stated), the results for the growth inhibition in assay [1] and in assay [4] were 96% (active) and 97% (active), respectively. Besides, the figures for the inhibition in assay [2] and in assay [3] were 37% and 3%, respectively. The result in assay [5], in assay [6], in assay [7] and in assay [8] was inactive.

Turning to `O=C(NC1CCCCCC1)[C@@H]1CCCN1C(=O)c1ccc(O)c(-c2ccc(Cl)c(Cl)c2)c1`, the growth inhibition in assay [1] is 98% (active); in assay [4], 99% (active). The inhibition in assay [2] is -2%; in assay [3], -7%. Further, the outcome in assay [5], in assay [6], in assay [7] and in assay [8] was inactive.

Consider `CCOC(=O)CCCc1cc(NC2CCN(C)CC2)nc(Nc2ccc(C)cc2)n1`, for which the growth inhibition in assay [1] is 12%; in assay [4], 90% (active). Further, the inhibition in assay [2] is 35%; in assay [3], -2%. Also, the outcome in assay [5], in assay [6], in assay [7] and in assay [8] was inactive.

In the case of `CC(=O)Nc1ccc(CN2CCCN(c3cc(NC(=O)c4cccc(C)c4)ccn3)CC2)cc1`, the growth inhibition was 10% in assay [1] and 92% (active) in assay [4]. For the same compound, the figures for the inhibition in assay [2] and in assay [3] were -2% and -1%, respectively. The outcome in assay [5], in assay [6], in assay [7] and in assay [8] was inactive.

The term inhibition denotes the drop in the measured response relative to a control, in per cent.
